Shiga toxin inh: inhibitors of Shiga toxin in Vero cells; Vero cells, Shiga toxin protein synthesis inhibition reporter; inhibition, % at 38.7 µM; actives 9.2% (n = 290,000); AID 2315; in the data active means inhibition mostly above about 28%, no sharp cut-off; inactive means mostly below about 43%; further: 0% is about no effect
Cycloheximide cs: counter-screen for Shiga toxin inhibitors: cycloheximide protein synthesis inhibition. cell reporter, cycloheximide protein synthesis inhibition counterscreen. max response, %. actives 12% (n = 300,000); in the data active means max response mostly above about 13%, no sharp cut-off; inactive means mostly below about 14%; further: read at 38.3 µM for the half of the compounds with a filed dose; 0% is about no effect
Pf growth 48h: P. falciparum growth inhibition at 48 hours (one generation). P. falciparum luciferase growth in erythrocytes, 48 h. Potency, µM (titrated, usually from 28.7 µM), without a hit: at the top dose activity change, negative = inhibition, most hits filed as inhibitors. actives 5.9% (n = 310,000). AID 504832; further: potency means the concentration at half of the fitted maximal effect; on the % scale 0 is the no-effect control and ±100 the full control effect
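Firefly luciferase activity from engineered P. falciparum reports growth; inhibitors lower the luminescent signal. Cultures contained 2% hematocrit erythrocytes at 0.1% final parasitemia.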
HCMV inh: human cytomegalovirus inhibition. HFF cells, HCMV-luciferase reporter, 72 h; hits give low values. actives 4.5% (n = 410,000). activity change, negative = inhibition, % at 57.5 µM; in the data active means activity change below about -60%; inconclusive means no clear call, values can overlap the other calls; inactive means above about -39%; further: on the % scale 0 is the no-effect control and ±100 the full control effect
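Luciferase read-out from HCMV-luciferase-infected HFFs (MOI 1 PFU/cell) 72 h post infection at 37C; compounds added after 16 h cell attachment; activity normalized between buffer-only basal and Salinomycin (10uM) inhibitor controls.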
HCV inh: inhibitors of hepatitis C virus infection. actives 3.4% (n = 340,000). AID 651820. Potency, µM (doses to about 41.8 µM), inactives show top-dose activity change, negative = inhibition, usual class: inhibitors. Huh7.5.1 HCVcc-Cre infection, luciferase reporter, 44 h; further: potency means the concentration at half of the fitted maximal effect; on the % scale 0 is the no-effect control and ±100 the full control effect
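Reporter virus HCVcc-Cre (~0.5 moi) infects cells exposed to compound; seeding density 1,000 cells/well with 4 h settling beforehand. Luminescence, 15 sec read, taken 44 h post-infection following a 15 min RT substrate incubation.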
Pf growth 96h: P. falciparum growth inhibition at 96 hours. P. falciparum luciferase reporter growth, 96 h. AID 504834. Potency, µM (series often up to 28.7 µM), for the others: at the highest dose activity change, negative = inhibition, hits mostly inhibitors. actives 6.9% (n = 320,000); further: potency means the concentration at half of the fitted maximal effect; on the % scale 0 is the no-effect control and ±100 the full control effect
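Two parasite generations (96 h, 37 C, 5% CO2) of compound exposure in infected erythrocytes (0.05% parasitemia, 2% hematocrit). Luciferase-reporter P. falciparum; decreased luminescence indicates inhibited growth, aimed at apicoplast-acting delayed death.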
* marks the source's active call; other numbers are inactive results. An excerpt weighted towards active compounds, which were near 21% of everything screened. Unless noted, the call rests on the fitted dose curve; in most records, active means well fitted inhibition curve with a large enough effect; inconclusive means small, poorly fitted or top-dose-only effect, or another doubt; inactive means no such curve, though single readings can be large or run the other way.

Results for COc1ccc(-c2nnc(SCC(=O)/C(C#N)=C(\C)N)o2)cc1 ?
Shiga toxin inh: 107*; Cycloheximide cs: 38*; Pf growth 48h: 144%; HCMV inh: 39; HCV inh: inconclusive; Pf growth 96h: 0%

How did O=C(O)C[C@H]1c2cc(C(F)(F)F)ccc2S(=O)(=O)N1C1CCN(Cc2ccccc2)CC1 do in these assays?
HCMV inh: 0; HCV inh: 21%

How did O=C(C1=C[C@@H](c2ccc(Br)cc2)C[C@@H](OCc2ccc(CO)cc2)O1)N1CCN(Cc2ccccc2)CC1 do in these assays?
Shiga toxin inh: -12; Cycloheximide cs: 1; Pf growth 48h: inconclusive; HCV inh: inconclusive; Pf growth 96h: 12µM*

Results for COCCN1C(=O)c2ccc(C(=O)NCc3ccco3)cc2C1=O ?
Shiga toxin inh: -12; Cycloheximide cs: 1; Pf growth 48h: 9%; HCMV inh: 39; HCV inh: 21%; Pf growth 96h: -6%

How did CN(C(=O)NCc1noc2ccccc12)c1cccc(Cl)c1 do in these assays?
HCMV inh: -10

What do the screens show for `COc1ccc(C2=NN(c3nc(-c4ccc(CNC(C)=O)cc4)cs3)C(c3ccco3)C2)cc1` (configuration not stated)?
Shiga toxin inh: 23; Cycloheximide cs: 16; Pf growth 48h: 3.7µM*; HCMV inh: inconclusive; HCV inh: -15%; Pf growth 96h: inconclusive

How did Cc1ccc(/C=C/C(=O)O)cc1S(=O)(=O)N(CCO)CCO do in these assays?
Shiga toxin inh: 4; Cycloheximide cs: 0; Pf growth 48h: -12%; HCMV inh: 11; HCV inh: 0%; Pf growth 96h: 9.3µM*

Results for CCCCCCSc1ccc(-c2nc3ccc(C)cn3c2NCCCC)cc1OC ?
HCMV inh: 26

How did COC(=O)c1[nH]c2ccc(F)cc2c1NC(=O)CCN1CCN(Cc2ccc3c(c2)OCO3)CC1 do in these assays?
Shiga toxin inh: -4; Cycloheximide cs: -5; Pf growth 48h: 12µM*; HCMV inh: -15; HCV inh: inconclusive; Pf growth 96h: -1%

What do the screens show for `CCOC(=O)c1c(C)nc(-c2ccccc2)nc1NC(=O)CC`?
Shiga toxin inh: 70*; Cycloheximide cs: 24*; Pf growth 48h: 96%; HCMV inh: 138; HCV inh: -19%; Pf growth 96h: inconclusive

How did CC[C@]12c3[nH]c4ccc(Cl)cc4c3CCN1C(=O)[C@@H](CC(=O)NC/C=C(\C)CCC=C(C)C)C[C@@H]2C(=O)N1CCN(C(=O)c2ccco2)CC1 do in these assays?
HCMV inh: inconclusive; HCV inh: 11µM*

How did CCc1ccc(S(=O)(=O)Nc2ccc(-c3ccc4nncn4n3)cc2)s1 do in these assays?
Pf growth 48h: 42%; HCMV inh: -15; HCV inh: 3%; Pf growth 96h: inconclusive

What do the screens show for `Cc1ccc(C(=O)NCCCNC(=O)c2ccccc2C)cn1`?
Shiga toxin inh: -4; Cycloheximide cs: -4; Pf growth 48h: 9%; HCMV inh: -7; HCV inh: 9%; Pf growth 96h: inconclusive

Results for COC(=O)c1c(C)sc(-c2c(-c3cccc(Cl)c3)[nH]c3c2c(=O)[nH]c(=O)n3C)c1O ?
HCMV inh: 21

Results for COc1cc2c(cc1OC)CN(C(=O)CCN1C(=O)C3CCCCC3C1=O)CC2 (configuration not stated) ?
Shiga toxin inh: -6; Cycloheximide cs: 2; Pf growth 48h: -5%; HCMV inh: 0; HCV inh: 14%; Pf growth 96h: 0%

Results for Fc1cccc(Nc2c3c(nc4ccccc24)CCC3)c1 ?
Shiga toxin inh: -10; Cycloheximide cs: -3; Pf growth 48h: inconclusive; HCMV inh: -25; HCV inh: -20%; Pf growth 96h: 4%

Results for CCN(C(=O)c1ccc2c(Cl)c3c(nc2c1)CCC3)c1ccc(C)c(C)c1 ?
Shiga toxin inh: -13; Cycloheximide cs: -3; Pf growth 48h: inconclusive; HCMV inh: -7; HCV inh: inconclusive; Pf growth 96h: 10µM*

How did Cn1c(SCC(=O)NCC2CCCO2)ncc(C(=O)Nc2ccc(Cl)cc2)c1=O (configuration not stated) do in these assays?
Pf growth 48h: 40%; HCMV inh: 12; HCV inh: inconclusive; Pf growth 96h: 47%

How did CSc1ccccc1NC(=O)c1ccc(C)o1 do in these assays?
Shiga toxin inh: 51*; Cycloheximide cs: 20*; Pf growth 48h: 36%; HCMV inh: -18; HCV inh: 5%; Pf growth 96h: inconclusive

Results for Cc1ccccc1CNC(=O)c1ccc(Cn2c(SCc3ccccc3)nc3cccnc32)cc1 ?
HCMV inh: 22

How did Cc1ccsc1C(=O)NCCc1c[nH]c2ccccc12 do in these assays?
Shiga toxin inh: 73*; Cycloheximide cs: 36*; Pf growth 48h: 154%; HCMV inh: 67; HCV inh: -16%; Pf growth 96h: 113%

Results for COc1ccc(C)cc1NC(=O)C1CCCN(S(=O)(=O)c2cnc[nH]2)C1 (configuration not stated) ?
Shiga toxin inh: -9; Cycloheximide cs: -1; HCMV inh: -61*; HCV inh: -1%; Pf growth 96h: 12µM*

Results for COc1ccccc1NC(=O)Cc1ccsc1 ?
Shiga toxin inh: 12; Cycloheximide cs: -3; Pf growth 48h: 13%; HCMV inh: 1; HCV inh: -2%; Pf growth 96h: 11%

How did Nc1c(N=Nc2ccccc2F)c(=O)[nH]n1-c1ccccc1 do in these assays?
Shiga toxin inh: 63*; Cycloheximide cs: 44*; Pf growth 48h: 151%; HCMV inh: 80; HCV inh: 30%; Pf growth 96h: 384%

What do the screens show for `Cc1ccc(N2C(=O)N3[C@H](c4ccc(Br)cc4)[C@@H]4C(=O)N(C(C)(C)C)C(=O)[C@@H]4[C@]3(C)C2=O)cc1`?
Shiga toxin inh: -1; Cycloheximide cs: 1; Pf growth 48h: 0%; HCMV inh: -85*; HCV inh: inconclusive; Pf growth 96h: inconclusive

How did CC(C)=NNc1ncnc2nc[nH]c12 do in these assays?
HCMV inh: -9; HCV inh: -27%

How did O=C(NCCC1=CCCCC1)C(=O)c1c[nH]c2ccccc12 do in these assays?
Shiga toxin inh: 49*; Cycloheximide cs: 26*; Pf growth 48h: 44%; HCMV inh: -23; HCV inh: 5%; Pf growth 96h: -13%

How did CCOC(=O)c1cc(-c2ccc(C)cc2)n(CCC(=O)NCCCOC)c1C do in these assays?
Shiga toxin inh: 5; Cycloheximide cs: 1; Pf growth 48h: 0%; HCMV inh: 1; HCV inh: -7%

What do the screens show for `Cc1ccc2[nH]c(O)c(N=NC(=O)C3CC3c3ccccc3)c2c1Br` (configuration not stated)?
Shiga toxin inh: -11; Cycloheximide cs: -5; Pf growth 48h: inconclusive; HCMV inh: inconclusive; HCV inh: -1%; Pf growth 96h: -15%

Screening data from PubChem BioAssay.
